Data on 18 compounds can be found in PubChem BioAssay.

Values joined by “and” are separate entries in the source; they are usually repeats but may differ in a detail not shown here. Identical values can stand only once. Active and inactive are the calls of the source. Rule as the data show it, unless noted: active = parasite load remaining mostly below about 12% (no sharp cut-off); inactive = mostly above about 10%.

A short description of assay [1]: liver-stage malaria parasite growth inhibition, primary screen, cell-based, HepG2, luciferase luminescence, HepG2 viability (AID 624349).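 Also: 100% = mean of DMSO negative control wells on the same plate.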 The conditions noted are these: P. berghei liver stage in HepG2, luciferase luminescence, concentration not given here; parasite load remaining: stronger effect = lower value; viability: measured here: HepG2 viability without parasites.
Assay [2] is described as follows: stimulators of nuclear beta-catenin in C2C12, primary screen, imaging, WNT3A-conditioned medium, mouse C2C12, NPC library (AID 1117326; in the data active = nuclear beta-catenin stimulation mostly above about 4.2%, no sharp cut-off; inactive = mostly below about 10%). To be noted: stronger effect = higher value.

What is called viability is a read-out of living cells in per cent, often relative to untreated cells. Regarding `NC[C@H]1O[C@H](O[C@H]2[C@H](O)[C@@H](O[C@H]3O[C@H](CO)[C@@H](O)[C@H](N)[C@H]3O)[C@H](N)C[C@@H]2N)[C@H](N)[C@@H](O)[C@@H]1O`, in assay [1], the parasite load remaining was 95.5% (inactive) and 56.4% (inactive); the viability was 69.4% and 85.5%. Further, in assay [2] (at 10 µM), the nuclear beta-catenin stimulation was 0.8% (inactive). Further, in assay [2] (stimulation, at 2 µM), the nuclear beta-catenin stimulation is -1.6%.

Consider `Nc1nc(=S)c2[nH]cnc2[nH]1`, for which, in assay [1], the parasite load remaining was 146% (inactive) and 64.9% (inactive); the viability was 48.2% and 41.8%. The nuclear beta-catenin stimulation in assay [2] (at 10 µM) is 14.8% (inactive). For the same compound, the nuclear beta-catenin stimulation in assay [2] (stimulation, at 2 µM) came to 6.2%.

Turning to `O=C1OC(c2ccc(O)cc2)(c2ccc(O)cc2)c2ccccc21`, the parasite load remaining in assay [1] was 95% (inactive) and 84.8% (inactive). In assay [1], the viability was 73.9% and 95.1%. In addition, the nuclear beta-catenin stimulation in assay [2] (at 10 µM) was 1.3% (inactive); in assay [2] (stimulation, at 2 µM), 0%.

Take `Cc1cnc(C(=O)O)c[n+]1[O-]`: in assay [1], the parasite load remaining is 22.9% (inactive) and the viability amounted to 79.5%. Further, in assay [2] (at 10 µM), the nuclear beta-catenin stimulation was 2.4% (inactive). In addition, the nuclear beta-catenin stimulation in assay [2] (stimulation, at 2 µM) came out at 1.1%.

For `CC(C(=O)O)c1ccc2c(c1)[nH]c1ccc(Cl)cc12` (configuration not stated), in assay [1], the parasite load remaining is 138% (inactive) and 52% (inactive); the viability was 73.1% and 91.7%. In addition, the nuclear beta-catenin stimulation in assay [2] (at 10 µM) was -0.6% (inactive). For the same compound, the nuclear beta-catenin stimulation in assay [2] (stimulation, at 2 µM) came to 1.1%.

As to `O=C(O)CCC(=O)Nc1ccc(S(=O)(=O)Nc2nccs2)cc1`, in assay [1], the parasite load remaining is 92.2% (inactive) and 146% (inactive) and 21.3% (inactive); the viability is 97.3% and 69.1% and 82.2%. Moreover, in assay [2] (at 10 µM), the nuclear beta-catenin stimulation is -0.6% (inactive). In addition, in assay [2] (stimulation, at 2 µM), the nuclear beta-catenin stimulation is 0.6%.

For the compound `COc1cccc(OC)c1C(=O)N[C@@H]1C(=O)N2[C@@H]1SC(C)(C)[C@@H]2C(=O)O`, in assay [1], the parasite load remaining was 72.2% (inactive) and 53.5% (inactive); the viability is 72.9% and 91.1%. In addition, in assay [2] (at 10 µM), the nuclear beta-catenin stimulation was -0.9% (inactive). Besides, the nuclear beta-catenin stimulation in assay [2] (stimulation, at 2 µM) is -1.1%.

As for `CN1C(C)(C)CCCC1(C)C`, the parasite load remaining in assay [1] was 91.5% (inactive) and 53.1% (inactive). For the same compound, the viability in assay [1] is 99.3% and 92.2%. Besides, the nuclear beta-catenin stimulation in assay [2] (at 10 µM) was 1.1% (inactive); in assay [2] (stimulation, at 2 µM), 0.5%.

For `NC(=O)c1ccc([N+](=O)[O-])cc1Cl`, the parasite load remaining in assay [1] was 63.8% (inactive) and 35.2% (inactive). For the same compound, the viability in assay [1] was 105% and 84.3%. The nuclear beta-catenin stimulation in assay [2] (at 10 µM) was -0.6% (inactive); in assay [2] (stimulation, at 2 µM), 0.9%.

On to `COc1ccc(CN(CCN(C)C)c2ncccn2)cc1`, for which, in assay [1], the parasite load remaining was 161% (inactive) and 52.7% (inactive); the viability was 86.2% and 91.9%. For the same compound, the nuclear beta-catenin stimulation in assay [2] (at 10 µM) is 1.3% (inactive). Moreover, the nuclear beta-catenin stimulation in assay [2] (stimulation, at 2 µM) turned out to be 2.3%.

Regarding `Nc1nc2c(c(=O)[nH]1)N(C=O)C(CNc1ccc(C(=O)N[C@@H](CCC(=O)O)C(=O)O)cc1)CN2` (some centres not stated), the parasite load remaining in assay [1] is 101% (inactive) and 95.5% (inactive) and 64.5% (inactive). For the same compound, in assay [1], the viability was 96.6% and 70.1% and 99.2%. Moreover, the nuclear beta-catenin stimulation in assay [2] (at 10 µM) is 1.7% (inactive); in assay [2] (stimulation, at 2 µM), 4.1%.

In the case of `Cn1c([N+](=O)[O-])cnc1COC(N)=O`, in assay [1], the parasite load remaining was 74.3% (inactive) and 117% (inactive) and 35.4% (inactive); the viability was 101% and 70.6% and 91.7%. The nuclear beta-catenin stimulation in assay [2] (at 10 µM) was 0.1% (inactive). Further, the nuclear beta-catenin stimulation in assay [2] (stimulation, at 2 µM) turned out to be 0.6%.

In the case of `COC(=O)Nc1nc2ccc(S(=O)c3ccccc3)cc2[nH]1` (configuration not stated), in assay [1], the parasite load remaining was 162% (inactive) and 87.1% (inactive) and 49.8% (inactive); the viability was 85.8% and 93.1% and 68.5%. In addition, in assay [2] (at 10 µM), the nuclear beta-catenin stimulation is 57.7% (active). Besides, the nuclear beta-catenin stimulation in assay [2] (stimulation, at 2 µM) came to 58.1%.

For `CCOC(=O)n1ccn(C)c1=S`, in assay [1], the parasite load remaining is 106% (inactive) and 140% (inactive) and 85.8% (inactive); the viability is 108% and 84.5% and 77.4%. For the same compound, the nuclear beta-catenin stimulation in assay [2] (at 10 µM) is 0.6% (inactive). Also, the nuclear beta-catenin stimulation in assay [2] (stimulation, at 2 µM) was -0.4%.

Turning to `CCN1CCCC(OC(=O)C(c2ccccc2)c2ccccc2)C1` (configuration not stated), in assay [1], the parasite load remaining was 78.7% (inactive) and 105% (inactive) and 40.1% (inactive); the viability is 75.6% and 65.9% and 85.9%. In addition, the nuclear beta-catenin stimulation in assay [2] (at 10 µM) was 0.6% (inactive). Also, in assay [2] (stimulation, at 2 µM), the nuclear beta-catenin stimulation worked out at 2.6%.

Take `Oc1ccc(Cl)c2cccnc12`: in assay [1], the parasite load remaining was 109% (inactive) and 39.2% (inactive); the viability is 67.1% and 81.7%. Also, the nuclear beta-catenin stimulation in assay [2] (at 10 µM) is 26.2% (inactive). Besides, the nuclear beta-catenin stimulation in assay [2] (stimulation, at 2 µM) was 2.1%.

As to `S=P(N1CC1)(N1CC1)N1CC1`, in assay [1], the parasite load remaining was 137% (inactive) and 49.2% (inactive); the viability was 91% and 141%. Further, the nuclear beta-catenin stimulation in assay [2] (at 10 µM) is -0.7% (inactive). In assay [2] (stimulation, at 2 µM), the nuclear beta-catenin stimulation is -0.3%.

Consider `Cc1c(N(C)C)c(=O)n(-c2ccccc2)n1C`, for which, in assay [1], the parasite load remaining is 18.2% (inactive) and 103% (inactive) and 38% (inactive); the viability was 52.4% and 97.7% and 84.1%. Besides, the nuclear beta-catenin stimulation in assay [2] (at 10 µM) is 2.9% (inactive). The nuclear beta-catenin stimulation in assay [2] (stimulation, at 2 µM) was found to be 0.6%.
